D3 ag – D3 dopamine receptor (human) agonism | P35462 | D3R DiscoveRx beta-arrestin cells, luminescence, 90 min | max activation, % | 410,000 tested, 0.58% active; in the data active = max activation above about 30%; note: 0% is about no effect
Target sequence (P35462 whole entry, looked up): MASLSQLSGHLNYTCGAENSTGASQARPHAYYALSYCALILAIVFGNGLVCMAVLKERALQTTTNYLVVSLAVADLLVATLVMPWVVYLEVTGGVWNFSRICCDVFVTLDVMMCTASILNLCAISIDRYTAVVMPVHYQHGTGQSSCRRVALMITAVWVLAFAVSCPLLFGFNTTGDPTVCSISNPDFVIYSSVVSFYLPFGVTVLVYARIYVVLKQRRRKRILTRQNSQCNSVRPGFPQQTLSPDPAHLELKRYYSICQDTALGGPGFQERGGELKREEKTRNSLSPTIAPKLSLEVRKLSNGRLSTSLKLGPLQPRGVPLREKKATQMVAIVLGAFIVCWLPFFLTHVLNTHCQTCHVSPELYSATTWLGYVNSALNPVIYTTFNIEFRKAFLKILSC
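Agonist mode: compounds and dopamine controls were applied to plated cells for 90 min at 37 degrees C after an overnight attachment at 1500 cells/well. Luminescent read-out followed 30 - 60 minutes at room temperature with DiscoveRx detection reagent.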
D3 antag – D3 dopamine receptor (human) antagonism | P35462 | D3R cells, DiscoveRx beta-arrestin luminescence, antagonist mode; hits give low values | max response, negative = inhibition, % | 360,000 tested, 2.5% active; in the data active = max response below about -50%; inconclusive = no clear call, values can overlap the other calls; note: % is set by controls: 0 for no effect and ±100 for the full control effect
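Cells expressing the human receptor were seeded at 1500 cells/well, incubated overnight at 37 degrees C in 5% CO2, then exposed to library compounds with dopamine controls for 90 minutes at 37 degrees C before luminescent detection.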
MmCpn inh – blocks the Methanococcus maripaludis chaperonin Mm-Cpn | purified Mm-Cpn ATPase, ADP Transcreener TR-FRET | Potency, µM (highest dose often 76.9 µM), inactives show at the top dose activity, negative = inhibition, hits mostly inhibitors | 330,000 tested, 0.031% active | AID 504842; active = well fitted inhibition curve with a large enough effect; inconclusive = small, poorly fitted or top-dose-only effect; note: potency is the fitted concentration of half-maximal effect; % is set by controls: 0 for no effect and ±100 for the full control effect; nearly all actives have a fitted effect of over 80% in size
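Quantitative HTS used 25 nM Mm-CPN and 10 uM ATP in magnesium/KCl Tris buffer, pH 7.4, with 1 mM DTT. Hydrolysis ran 30 min at 37°C; ADP was read by HTRF.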
Rango complex inh – prevents formation of the Rango-importin beta complex | Q14974 | Rango CFP/YFP FRET sensor + importin beta, 45 min | Potency, µM (top dose mostly 92.2 µM), for the others: at the top dose inhibition of complex formation | 340,000 tested, 0.031% active | AID 540263;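 note: potency is the fitted concentration of half-maximal effect; 0% = DMSO wells and 100% = buffer wells lacking importin beta; nearly all actives have a fitted effect of over 15% in size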
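FRET biosensor (snurportin 1 IBB flanked by EYFP and cerulean), 50 nM, with compound 5 min, then 0.125 microM importin beta in PBS, 1 mM DTT, 0.02% Tween-20, 0.1% BSA. CFP/YFP ratio read after 45 min at room temperature; pre-read flags interference.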
PTAP TSG101 blk – blocks PTAP/TSG101 interaction to inhibit HIV-1 budding. Q99816. Fluorescence polarization, FITC-PTAP peptide / Tsg101 binding. Potency, µM (highest dose often 115 µM), without a hit: at the top dose activity change, negative = inhibition, most hits filed as inhibitors. 340,000 tested, under 10 active; active = well fitted inhibition curve with a large enough effect in the main read-out, with a control signal flat, not every such curve was filed as active; inconclusive = small, poorly fitted or top-dose-only effect, or effect the other way, or a change in a side signal; inactive = no such curve, though single readings can be large or run the other way; note: potency is the fitted concentration of half-maximal effect; % of control where 0% means no effect
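FP read-out: FITC-PTAP peptide, 50 nM final, binding Tsg101 binding domain, 10 uM final; 20 min, r.t.; 10 mM HEPES pH 7.5, 0.15 M NaCl, 0.01% Tween 20, 3 mM EDTA, 0.1 mM TCEP.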
Rango release inh – inhibition of RanGTP-driven Rango-importin beta dissociation | Biochemical FRET Rango-importin beta, RanGTP-induced dissociation | Potency, µM (top dose mostly 46.1 µM), without a hit: at the highest dose activity change, negative = inhibition | 340,000 tested, 0.071% active | AID 540253; note: potency is the fitted concentration of half-maximal effect; % of control where 0% means no effect; nearly all actives have a fitted effect of over 45% in size
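Quantitative HTS using a FRET biosensor: 0.1 uM Rango, 0.25 uM importin beta, 0.6 uM Ran, 2 mM GTP, 0.2 uM RCC1 final, PBS with DTT, Tween-20 and BSA. Post-read taken 45 min after Ran addition.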
The depositor's hits bear a star; u = inconclusive; x = no result shown; ! = not confirmed by another sample; [ ] = dose if it differs, or a comment. In the library only some 2.9% were active in any assay of this set; here they are far more common. Unless noted, calls come from the whole dose curve.

SMILES	D3 ag	D3 antag	MmCpn inh	Rango complex inh	PTAP TSG101 blk	Rango release inh
O=C(c1ccc(Cl)cc1)N(c1ccccn1)C1CCCCC1	0	-19	0%	-3%	0%	1%
COc1ccccc1N1CCN(C(=O)c2cnc(N3CCCCC3)c3ccccc23)CC1	-9	x	x	x	x	x
COc1ccc(Nc2ccc3c(c2)=NC2(CCCCC2)[N+]=3[O-])cc1	0	-68*	-14%	-4%	-3%	7%
CN1CCN(C2=Nc3ccccc3Oc3ccc(Cl)cc32)CC1	-79	-110*	-1%[15.4 µM]	16%	0%	-8%
CC(C)C(=O)Nc1cccc(-c2cnc3ccccc3n2)c1	5	4	1%	4%	2%	-6%
CCC(C)(CC(=O)O)CC(=O)Nc1cc(C(F)(F)F)cc(C(F)(F)F)c1 (stereo unspecified)	32*	17	1%	-1%	-1%	-11%
N#CCCn1c2ccccc2c2nc3ccccc3nc21	-4	-52*	-2%	-3%	-7%	u
CCOC(=O)[C@@H]1[C@H]2COc3cc(OC)ccc3[C@@H]2N2C(=O)N(c3ccc(OC)cc3)C(=O)[C@@]12C	0	34	-1%	0%	-1%	-8%
COc1ccc(/C=N/NC(=O)c2ccc3c(c2)OCCO3)cc1[N+](=O)[O-]	-1	u	3%	0%	-5%	2%
O=c1[nH]cc(N=Cc2cc(Cl)cc(Cl)c2O)c(=O)[nH]1	-7	-67*	1%	u	-2%	u
CN1CCN(C2CN(Cc3cn(Cc4cccc(C(F)(F)F)c4)nn3)S(=O)(=O)C2)CC1 (stereo unspecified)	-2	-51*	x	x	x	x
O=C(Cn1c(-c2cccs2)cc2ccccc21)N1CCN(c2ccccc2F)CC1	-3	x	x	x	x	x
CC1(Cc2cccc(C#N)c2)C(=O)Nc2c(Cl)cccc21 (stereo unspecified)	48*	-12	x	x	x	x
O=c1n(CCCN2CCN(c3cccc(Cl)c3)CC2)nc2ccccn12	-72	-93*	-13%	0%	4%	-5%
CCc1ccc(CN(C)CC(O)COc2cccc3ccccc23)cc1 (stereo unspecified)	-11	0	-1%	4%	-2%	17%
Cc1ccccc1-n1c(C)nnc1SCC(=O)NCC1CCCO1 (stereo unspecified)	-9	-23	1%	-5%	-1%	4%
OCCC1CN(Cc2cnc(N3CCOCC3)s2)CCN1C1CCCC1 (stereo unspecified)	0	9	0%	4%	-1%	-2%
COC(=O)c1cccc(Nc2c(-c3cc(Br)ccc3O)nc3nc[nH]n23)c1	-12	x	x	x	x	x
CCN(CC(=O)Nc1ccccc1OC)C(=O)COc1ccc(C#N)cc1	1	22	x	3%	-7%	1%
COCCNC(=O)Cn1cnc([N+](=O)[O-])n1	-5	-71*	-2%	2%	0%	2%
COc1ccc(OC)c(Nc2nc(-c3cccs3)cs2)c1	-8	6	-9%	-5%	-4%	-14%
O=C(CNC1CCCCCC1)Nc1ccccc1N1CCCCC1	-2	-64*	-5%	-1%	-3%	-7%
O=C(NC1CC2CCC(C1)N2Cc1ccccc1)c1ccccc1Br (stereo unspecified)	-19	-79*	0%	9%	-8%	-10%
CCOC(=O)C1CCCN(CCC(=O)Nc2ccc(C)cc2)C1 (stereo unspecified)	-7	-71*	2%	-3%	-3%	-27%
COc1cc(CNc2ccc3[nH]c(=O)[nH]c3c2)ccc1OCc1ccc(F)cc1Cl	35*!	17	-3%	-3%	2%	2%
SMILES	D3 ag	D3 antag	MmCpn inh	Rango complex inh	PTAP TSG101 blk	Rango release inh
COC(=O)c1ccc(C)cc1	2	12	-2%	-2%	0%	5%
CCN(CC)CCOc1cccc(C(C)C)c1	-23	-11	0%	0%	1%	2%
COc1cc(/C=C/c2ccc3c([N+](=O)[O-])cccc3n2)ccc1OCC(=O)O	1	-8	1%	u	1%	12%
COc1ccc(Cl)cc1-c1cc(C(=O)NCc2ccccc2)[nH]n1	-23	-59*	x	x	x	x
CN(Cc1ccccc1)c1nc(-c2ccc([N+](=O)[O-])cc2)nc2ccccc12	3	-54*	-7%	2%	-7%	-19%
COc1ccc(C2CC(=O)c3cc(-c4nc(-c5cccc([N+](=O)[O-])c5)cs4)c(=O)n(-c4ccccc4N)c3C2)cc1 (stereo unspecified)	-6	x	x	x	x	x
Cc1cc(C)cc(N2CC(c3nc4ccccc4n3C)CC2=O)c1 (stereo unspecified)	-6	-54*	-2%	-1%	-6%	-8%
CCOc1ccccc1NC(=O)CN(CCc1ccccc1)S(=O)(=O)c1ccc(C)cc1	-12	x	x	x	x	x
COc1cc(CNC(=O)c2cc(-c3ccc(OC)cc3C)n[nH]2)cc(OC)c1	2	23	x	x	x	x
COc1ccccc1C(=O)NCCN1CCC(n2c(=O)[nH]c3ccccc32)CC1	-16	0	x	x	x	x
COc1ccc([N+](=O)[O-])cc1NCc1cccc([N+](=O)[O-])c1	-10	-53*	u	0%	2%	-6%
COc1cccc(-c2cc(C(=O)NCC3CCCO3)c3cc(C)cc(C)c3n2)c1 (stereo unspecified)	66*	34	-1%	7%	0%	3%
COc1ccc(CN2C(=O)C(C)Nc3ncnc(N4CCN(c5ccccc5)CC4)c32)cc1 (stereo unspecified)	-45	-70*	-21%	-4%	-5%	-6%
COC(=O)N/N=C/c1cn(Cc2ccc(F)cc2)c2ccccc12	1	0	3%	0%	-2%	3%
CC1CCCN(CC(=O)Nc2cccc([N+](=O)[O-])c2)C1 (stereo unspecified)	-29	0	3%	3%	1%	3%
C(=C\c1ccccc1)/CN1CCN(C(c2nnnn2Cc2ccccc2)C2CC2)CC1 (stereo unspecified)	-4	-62*	x	x	x	x
Cc1ccc(C(=O)c2cn(Cc3ccc(F)cc3)c3nc(C)ccc3c2=O)cc1	-11	x	x	x	x	x
